# Sfp PPTase inh: Sfp phosphopantetheinyl transferase inhibition | Q9F4F7 | Biochemical Sfp PPTase activity, qHTS | Potency, µM, for inactives: largest response in the series, negative = inhibition, actives largely listed as inhibitors | hit rate 3.5% among 310,000 | AID 1490;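 further: the enzyme is Sfp with the accession as filed and its product quenches rhodamine fluorescence; potency means the concentration at half of the fitted maximal effect; 0% = enzyme reaction without inhibitor and -100% = no enzyme wells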
#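 With Hepes-Na pH 7.6 buffer containing 10 mM MgCl2, Sfp (15 nM) modified BHQ-2-YbbR (12.5 uM) using rhodamine-CoA (5 uM). Two reads 30 minutes apart at 525/598 nm yielded each well's rate.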
# uPA generation: inhibitors of cell surface uPA generation; Potency, µM (highest dose often 38.3 µM), for the others: at the highest dose activity change, negative = inhibition, most hits filed as inhibitors; cell surface uPA generation assay, qHTS; AID 540303; hit rate 0.31% among 330,000; active means well fitted inhibition curve with a large enough effect; inconclusive means small, poorly fitted or top-dose-only effect; inactive means no such curve, though single readings can be large or run the other way; tested in mouse RAW 264.7 cells; further: potency means the concentration at half of the fitted maximal effect; on the % scale 0 is the no-effect control and ±100 the full control effect; nearly all actives have a fitted effect of over 55% in size
# ClpP mod: qHTS Assay for Activators of ClpP; hit rate 1.9% among 340,000; AID 651965, 2013; Potency, µM (top dose mostly 57.5 µM), without a hit: at the highest dose activity change, negative = active; purified B. subtilis ClpP, FRET peptide cleavage, 20 min; active means well fitted falling curve with a large enough effect; inconclusive means small, poorly fitted or top-dose-only effect; inactive means no such curve, though single readings can be large or run the other way; further: potency means the concentration at half of the fitted maximal effect; the source files actives as falling curves though it sought activators and does not explain the sign; nearly all actives have a fitted effect of over 65% in size
# Target sequence (P80244 whole entry, looked up): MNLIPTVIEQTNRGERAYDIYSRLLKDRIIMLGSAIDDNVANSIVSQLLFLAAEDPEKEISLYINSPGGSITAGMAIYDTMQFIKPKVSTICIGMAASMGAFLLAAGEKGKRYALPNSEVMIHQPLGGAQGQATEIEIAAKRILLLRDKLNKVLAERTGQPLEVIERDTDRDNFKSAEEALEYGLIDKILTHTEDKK
#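 FRET quenching reversal measured ClpP activation: 10 microg/mL B. subtilis ClpP at pH 8 with the FRET-FV decapeptide, read at 430 nm after 320 nm excitation. The 20-min minus 0-min signal was scaled between DMSO/no-enzyme wells and ADEP (5.8 microM final).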
# TCR act: activates T cell receptor signaling; primary human leukocytes, anti-CD3, IL-2 HTRF, 48 h; Potency, µM (series often up to 9.22 µM), without a hit: at the top dose activation of IL-2 secretion, most hits filed as activators; 330,000 tested, under 10 active; further: % of control where 0% means no effect
#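 Using a-CD3 beads without co-stimulation, primary human leukocytes were exposed to compounds for 48 hr. An HTRF IL-2 kit measured the cytokine, with europium-to-d2 energy transfer producing emission at 665nm upon 320nm excitation.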
# ClpP inh valid: validation of B. subtilis ClpP protease hits (inhibitors); Potency, µM (highest dose often 57.5 µM), without a hit: top-dose activity change, negative = inhibition, hits mostly inhibitors; hit rate 40% among 470; purified B. subtilis ClpP, FRET-FV substrate cleavage, 20 min; shares compounds with ClpP mod; further: potency means the concentration at half of the fitted maximal effect; on the % scale 0 is the no-effect control and ±100 the full control effect; nearly all actives have a fitted effect of over 70% in size
# The depositor's hits bear a star; u = inconclusive; x = no result given; [ ] = another dose, or the depositor's remark. A selection: hits, their analogues and other compounds. The true share with any hit is near 4.2%. Unless noted, the call rests on the fitted dose curve; in most records, active means well fitted curve in the direction sought with a large enough effect; inconclusive means small, poorly fitted or top-dose-only effect, or another doubt; inactive means no such curve, though single readings can be large; an effect the other way counts as inactive or inconclusive.
SMILES,Sfp PPTase inh,uPA generation,ClpP mod,TCR act,ClpP inh valid
Cc1ccc(NC(=O)Cn2c(=O)n(CCC(C)C)c(=O)c3cccnc32)cc1C,x,x,70.9%,x,4.5%
COc1ccc2c(c1)c1ncn(CCN3CCNCC3)c(=O)c1n2C,-2.2%,x,2.24µM*,-3.3%,19.3µM*
COc1ccc(-n2c(=O)c3c(c4cc(OC)ccc4n3C)n(Cc3cccc(OC)c3)c2=O)cc1,x,x,2.51µM*,x,21.7µM*
COc1ccc(-c2cn3c(n2)sc2cc(C(=O)NC4CCCCCC4)ccc23)cc1,x,x,-14.7%,x,x
O=[N+]([O-])c1cc(-c2ccc(C(=S)N3CCOCC3)o2)ccc1Cl,-94.6%,-10.7%,x,-1.0%,x
CC(=O)Nc1ccc(/C=C/c2nc3ccccc3s2)cc1,x,x,2.2%,x,x
CN(c1ccccc1C(=O)NC1CC2CCC1C2)S(=O)(=O)c1ccccc1 (stereo not drawn),-6.9%,5.4%,7.94µM*,3.6%[46.1 µM],-2.5%
Cc1ccc(Nc2c(-c3ccc(Br)o3)nc3ccccn23)cc1,x,x,8.91µM*,x,u
O=C(NC1CCCCC1)c1ccc2c(c1)sc1nc(-c3ccc(F)cc3)cn12,x,x,10µM*,x,-8.3%
CNC(=O)N(O)C1N(/N=C/c2ccc(C)cc2)C(=S)SC1(C)C (stereo not drawn),-7.3%,7.0%,-1.1%,-119.5%,x
Cc1ccnc(NC(=O)c2ccc(OCc3c(C)noc3C)cc2)c1,x,0.1%,105.7%,3.5%,-0.2%
Cc1cc(NC(=O)CCSc2nc(-c3ccco3)cc(C(F)(F)F)n2)no1,14.9%,-3.8%,-8.8%,-1.3%,x
c1ccc(-c2ccc(-c3csnn3)cc2)cc1,8.3%,-1.0%,88.4%,2.2%,-0.5%
CCOC(=O)c1c(C)oc2nc(C)nc(NCCc3ccc(SC)cc3)c12,x,x,-4.0%,x,x
COc1ccc2cc3cc(C(=O)Nc4ccccc4C)oc3nc2c1,x,x,38.7%,x,15.3µM*
COc1cccc2c1cc1c(=O)n(CC(=O)NCc3ccco3)nc(C)n12,x,x,3.55µM*,x,u
COc1ccc(S(=O)(=O)N2CCCC2C(=O)Nc2nc3c(s2)CCCC3)cc1 (stereo not drawn),6.8%,9.5%,6.31µM*,-7.1%,-0.4%
Cc1c(C(=O)Nc2ccc(-c3nc4cc(Cl)ccc4o3)cc2)oc2ccccc12,x,x,8.91µM*,x,15.3µM*
COC(=O)c1ccc2nc(C)cc(Nc3cccc(Cl)c3C)c2c1,x,x,36.8%,x,x
COc1cccc(-c2cn3c(n2)sc2cc(C(=O)NC4CCCCCC4)ccc23)c1,x,x,3.98µM*,x,24.3µM*
Cc1ccc(S(=O)(=O)N2CCN(C(=O)CN3CCCSc4ccccc43)CC2)cc1,x,0.9%,39.9%,-9.3%,-2.6%
COc1cccc(C(NC(C)=O)c2nc(-c3cccc(O)c3)cs2)c1 (stereo not drawn),x,x,-13.9%,x,x
Cc1ccc(C)c(OCCCC(=O)NC2CCCCC2)c1,23.7%,6.6%,3.16µM*,10.5%,0.4%
CCOC(=O)C1=C(C)N=C2SCCC(=O)N2C1c1ccc(OCc2ccccc2)c(OC)c1 (stereo not drawn),x,x,-0.2%,x,x
CC1CCc2nc(-c3cc4ccc(O)cc4oc3=O)sc2C1 (stereo not drawn),x,x,4.7%,x,x
SMILES,Sfp PPTase inh,uPA generation,ClpP mod,TCR act,ClpP inh valid
O=C(CCOc1ccccc1)Nc1ccc(Br)cc1,13.3%,4.0%,7.94µM*,x,0.2%
c1ccc2nc(-c3nc4ccccc4o3)ccc2c1,u,x,8.91µM*,-13.3%,21.7µM*
Cc1ccc(-c2cc(C(=O)NCc3ccccc3Cl)c3ccccc3n2)cc1C,x,x,4.47µM*,x,27.3µM*
CC(=O)c1c(C)oc2c1cc(O)c1ccccc12,0.2%,-0.8%,-3.9%,8.4%,x
Cc1ccc(C)c(NC(=O)C(OC(=O)c2cnc(C)cn2)c2ccccc2)c1 (stereo not drawn),x,11.0%,91.8%,6.9%,0.2%
COc1cc(CCC(=O)Nc2ccc(Br)c(C(F)(F)F)c2)cc(OC)c1OC,14.6%,-0.7%,u,-6.0%[46.1 µM],x
CC1NS(=O)(=O)c2cc([N+](=O)[O-])ccc21 (stereo not drawn),x,x,-1.0%,x,x
COc1ccc(-c2c(-c3ccc(C#N)cc3)oc(=O)c3cc(OC)c(OC)cc23)cc1,x,15.6%,4.0%,-5.7%,x
CCOC(=O)c1c(NC(=O)c2ccc(S(=O)(=O)N3CCC(C)CC3)cc2)sc2c1CCN(C)C2,x,x,78.6%,x,u
CCOC(=O)c1[nH]c2ccccc2c1NC(=O)c1cc(OCC)c(OCC)c(OCC)c1,x,x,44.9%,x,12.3%
COCCCn1c(C(=O)NCCN2CCOCC2)cc2c(=O)n3cccc(C)c3nc21,4.9%,-9.1%,3.16µM*,5.7%,24.3µM*
O=C1NC2C3CC(c4ccccc43)C12 (stereo not drawn),x,x,-0.8%,x,x
Cc1ccc(NC(=O)c2ccc(-c3ccccc3)s2)cc1,x,x,46.9%,x,-8.6%
Cc1cccc(-c2nc(CN3CCCC(C(=O)NCc4ccc(Cl)cc4)C3)c(C)o2)c1 (stereo not drawn),x,x,0.2%,x,x
c1ccc2c(c1)Cc1cc3cc4c(cc3nc1-2)OCO4,-16.8%,x,x,x,x
Cc1cccn2cc(-c3ccc(S(=O)(=O)N4CCOCC4)cc3)nc12,10.9%,-0.7%,3.16µM*,-1.3%,3.85µM*
Cc1ccccc1C(=O)Nc1cccc(NC(=O)c2ccc(-c3ccc(Br)cc3)o2)c1,u,1.7%,139.3%,-6.6%,u
COc1ccc(-c2cc3nc4n(c(=O)c3s2)CCC4)cc1,17.2%,x,106.2%,-3.5%,1.93µM*
COc1ccc(NC(=O)N2CCN(c3cc(-c4noc(C)n4)ccc3C)CC2)c(OC)c1,x,x,2.3%,x,x
Cc1cc(C)nc(N/N=C/c2ccc(Cl)cc2)n1,u,-2.1%,-2.5%,2.3%,x
O=S(=O)(/C=C/C=C/S(=O)(=O)c1ccccc1)c1ccccc1,x,4.4%,-3.0%,-0.1%,x
Cc1cc(C)n2nc(NCc3ccccc3)nc2n1,13.0%,0.6%,10µM*,1.8%,24.3µM*
COC(=O)CN1CCN(C(=O)c2ccc(F)cc2)c2ccccc2C1,14.2%,4.9%,176.1%,-1.6%,0.6%
CCCN1CCN(CCCNC(=O)Cn2nc(C)n3c(cc4c(OC)cccc43)c2=O)CC1,x,x,4.47µM*,x,3.85µM*
Cc1nnc(NC(=O)c2oc3c(ccc4ccccc43)c2C)s1,11.3%,-2.5%,8.91µM*,-7.0%,30.6µM*
COc1cc2c(cc1OC)C(COc1ccc3c(C)cc(=O)oc3c1)N(C(=O)c1ccccc1F)CC2 (stereo not drawn),x,x,91.4%,x,u
CCOC(=O)N1CCC(Nc2nc3ccccc3n3nnnc23)CC1,-20.5%,3.2%,25.1µM*,2.1%,19.3µM*
COc1cc(CNCc2ccccn2)ccc1OCc1ccc(Cl)cc1,13.4%,7.8%,1.4%,-5.1%[46.1 µM],x
